Compounds without any hit were thinned out: in the full panel of roughly 79,000, 15% have a hit. The source made the active and inactive calls. Rule as the data show it: active = growth inhibition above about 70%; inactive = the rest.
Experiments:
[1] = NCI Yeast Anticancer Drug Screen. Data for the rad52 strain (AID 147);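 also: 0% = growth of vehicle-treated control cultures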; settings: S. cerevisiae rad52 mutant growth inhibition, active compounds read high
Procedure, shortened: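 Inhibition of yeast growth, referenced to vehicle controls, was the measured output for a strain with defective DNA damage repair.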

[2] = NCI Yeast Anticancer Drug Screen. Data for the wt1 strain (AID 149);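 also: 0% = growth of vehicle-treated wt1 cultures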; settings: S. cerevisiae wt1 strain (SPY 50644) growth inhibition, active compounds read high
Procedure, shortened: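 Yeast wt1 strain exposed to compounds; growth inhibition measured relative to vehicle-treated controls.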

[3] = NCI Yeast Anticancer Drug Screen. Data for the rad50EPP+ strain (AID 151);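 also: 0% = growth of vehicle-treated control cultures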; settings: S. cerevisiae rad50 mutant strain, active compounds read high
Procedure, shortened: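 Genetically defined yeast (rad50EPP+, DNA damage repair alteration) is grown with compound, and inhibition of growth is expressed relative to vehicle-treated controls.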

[4] = NCI Yeast Anticancer Drug Screen. Data for the mgt1 strain (AID 153); settings: S. cerevisiae mgt1 mutant growth inhibition, active compounds read high
Procedure, shortened: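 In the mgt1 strain, test compounds were added and growth inhibition was determined relative to vehicle-treated controls.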

[5] = NCI Yeast Anticancer Drug Screen. Data for the rad50 strain (AID 155);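 also: 0% = growth of vehicle-only cultures of the same strain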; settings: S. cerevisiae rad50 strain growth inhibition, active compounds read high
Procedure, shortened: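 Yeast carrying a defined DNA repair defect were exposed to test compounds, and growth was compared with vehicle-treated controls to give percent inhibition.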

[6] = NCI Yeast Anticancer Drug Screen. Data for the mec2-1 strain (AID 157); settings: S. cerevisiae mec2-1 strain, active compounds read high
Procedure, shortened: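 Each compound was tested on mec2-1 yeast, a strain altered in DNA damage repair or cell cycle control. Growth inhibition is reported relative to vehicle.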

[7] = NCI Yeast Anticancer Drug Screen. Data for the rad14 strain (AID 159);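 also: 0% = growth of vehicle-treated control cultures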; settings: S. cerevisiae rad14 strain growth inhibition, active compounds read high
Procedure, shortened: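 Yeast cells carrying a defined DNA-repair defect were exposed to compounds, and growth inhibition was calculated relative to vehicle-treated control cultures.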

[8] = NCI Yeast Anticancer Drug Screen. Data for the sgs1 mgt1 strain (AID 161);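 also: 0% = growth of cultures given vehicle only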; settings: S. cerevisiae sgs1 mgt1 strain, active compounds read high
Procedure, shortened: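 Mutant yeast exposed to compound; growth scored against vehicle-only wells.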

[9] = NCI Yeast Anticancer Drug Screen. Data for the CLN2oe strain (AID 163);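 also: 0% = growth of vehicle-only control cultures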; settings: S. cerevisiae CLN2oe strain, active compounds read high
Procedure, shortened: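 First, the altered yeast strain was treated with each compound; second, its growth was measured; finally, inhibition was derived by comparison with vehicle controls.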

[10] = NCI Yeast Anticancer Drug Screen. Data for the cln2 rad14 strain (AID 165);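 also: 0% = growth equal to vehicle treated cultures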; settings: S. cerevisiae cln2 rad14 strain, active compounds read high
Procedure, shortened: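 Test compounds were added to cln2 rad14 yeast cultures; inhibition of growth was then determined by comparison with vehicle treatment.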

[11] = NCI Yeast Anticancer Drug Screen. Data for the bub3 strain (AID 167); settings: S. cerevisiae bub3 mutant strain, active compounds read high
Procedure, shortened: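 Compounds were applied to a genetically altered yeast strain carrying a cell-cycle control defect. Growth inhibition was scored against vehicle-treated controls.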

[12] = NCI Yeast Anticancer Drug Screen. Data for the wt2 strain (AID 169);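 also: 0% = growth of vehicle-treated yeast cultures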; settings: S. cerevisiae wt2 strain growth inhibition, active compounds read high
Procedure, shortened: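 The panel's yeast strains carry defined changes in DNA repair or cell cycle genes. Each strain is grown with compound, and growth loss is scored relative to vehicle.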

[13] = NCI Yeast Anticancer Drug Screen. Data for the mlh1 strain (AID 171);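 also: 0% = growth of vehicle-treated control cultures of the same strain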; settings: S. cerevisiae mlh1 strain growth inhibition, active compounds read high
Procedure, shortened: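 Inhibition values reflect reduced yeast growth in the presence of compound, referenced to vehicle controls, using a strain chosen for its alteration in DNA repair or cell cycle control.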

[14] = NCI Yeast Anticancer Drug Screen. Data for the sgs1 strain (AID 173);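 also: 0% = growth of vehicle-only control cultures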; settings: S. cerevisiae sgs1 mutant, active compounds read high
Procedure, shortened: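 Vehicle-treated cultures served as reference for growth inhibition of a yeast strain altered in DNA damage repair or cell cycle control after compound exposure.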

[15] = NCI Yeast Anticancer Drug Screen. Data for the mlh1 rad18 strain (AID 175); settings: S. cerevisiae mlh1 rad18 strain growth inhibition, active compounds read high
Procedure, shortened: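 Inhibition values reflect reduced growth of mutant yeast versus vehicle-treated controls following compound exposure; the mutations affect DNA damage repair.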

[16] = NCI Yeast Anticancer Drug Screen. Data for the rad18 strain (AID 177); settings: S. cerevisiae rad18 mutant growth inhibition, active compounds read high
Procedure, shortened: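 Steps: expose repair-mutant yeast to compound; measure growth; express as inhibition relative to vehicle control.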

[17] = at 5.0 µM (retest, dose inferred, filed as 0.5)
[18] = at 50.0 µM (retest, dose inferred, filed as 5.0)

Measured: growth inhibition

CC(/C=C/c1ccccc1)=N\NC(N)=S
active: [1]; at 100.0 µM 72% | [5]; at 33.0 µM 93% | [5]; at 100.0 µM 97% | [8]; [18] 87% | [8]; at 50.0 µM 86.1% | [10]; at 50.0 µM 83% | [11]; at 50.0 µM 83.5% | [15]; [18] 77% | [16]; at 100.0 µM 94%
inactive: [1]; at 1.2 µM 4% | [1]; at 3.7 µM 16% | [1]; at 11.0 µM 16% | [1]; at 33.0 µM 24% | [2]; at 1.2 µM -8% | [2]; at 3.7 µM -5% | [2]; at 11.0 µM 6% | [2]; at 33.0 µM 17% | [2]; at 100.0 µM 35% | [3]; at 1.2 µM -5% | [3]; at 3.7 µM 6% | [3]; at 11.0 µM 0% | [3]; at 33.0 µM -3% | [3]; at 100.0 µM 48% | [4]; at 1.2 µM 9% | [4]; at 3.7 µM 13% | [4]; at 11.0 µM 10% | [4]; at 33.0 µM 29% | [4]; at 100.0 µM 52% | [5]; at 1.2 µM 14% | [5]; at 3.7 µM 10% | [5]; [17] 24% | [5]; at 11.0 µM 7% | [5]; [18] 60% | [5]; at 50.0 µM 33.7% | [6]; at 1.2 µM -2% | [6]; at 3.7 µM 5% | [6]; [17] 15% | [6]; at 11.0 µM -6% | [6]; at 33.0 µM 4% | [6]; [18] 35% | [6]; at 50.0 µM 62.5% | [6]; at 100.0 µM 59% | [7]; at 1.2 µM -8% | [7]; at 3.7 µM 2% | [7]; at 11.0 µM -17% | [7]; at 33.0 µM -15% | [7]; at 100.0 µM 45% | [8]; [17] 58% | [9]; at 1.2 µM 7% | [9]; at 3.7 µM 20% | [9]; at 11.0 µM 16% | [9]; at 33.0 µM 25% | [9]; at 100.0 µM 46% | [10]; [17] -5% | [10]; [18] 15% | [11]; at 1.2 µM 9% | [11]; at 3.7 µM -8% | [11]; [17] 18% | [11]; at 11.0 µM -2% | [11]; at 33.0 µM -8% | [11]; [18] 44% | [11]; at 100.0 µM 13% | [12]; at 1.2 µM -46% | [12]; at 3.7 µM -38% | [12]; at 11.0 µM -43% | [12]; at 33.0 µM -9% | [12]; at 100.0 µM 65% | [13]; at 1.2 µM 5% | [13]; at 3.7 µM 19% | [13]; at 11.0 µM 20% | [13]; at 33.0 µM 37% | [13]; at 100.0 µM 58% | [14]; at 1.2 µM -3% | [14]; at 3.7 µM 9% | [14]; at 11.0 µM 13% | [14]; at 33.0 µM 30% | [14]; at 100.0 µM 68% | [15]; [17] 49% | [15]; at 50.0 µM 58.8% | [16]; at 1.2 µM 9% | [16]; at 3.7 µM 11% | [16]; at 11.0 µM 33% | [16]; at 33.0 µM 67%

From PubChem BioAssay (NCI)
